Assay results published in publication PMC7862700, “An all-to-all approach to the identification of sequence-specific readers for epigenetic DNA modifications on cytosine”.

Tests used:
Assay in all cases: DAPPL (digital affinity profiling via proximity ligation, sequencing); 10 mM Tris-HCl pH 7.5, 50 mM NaCl, 1 mM DTT, 4% glycerol, room temperature, 30 min; GST-TFs on glutathione beads, 16-mer random dsDNA library, 0.1% formaldehyde crosslink after washing; high values mean tight binding
[1] = target: T1, FEV (Homo sapiens, UniProt Q99581 1-238); conditions: protein: recombinant; tags: N-terminal GST; dsDNA, one strand shown
T1 sequence: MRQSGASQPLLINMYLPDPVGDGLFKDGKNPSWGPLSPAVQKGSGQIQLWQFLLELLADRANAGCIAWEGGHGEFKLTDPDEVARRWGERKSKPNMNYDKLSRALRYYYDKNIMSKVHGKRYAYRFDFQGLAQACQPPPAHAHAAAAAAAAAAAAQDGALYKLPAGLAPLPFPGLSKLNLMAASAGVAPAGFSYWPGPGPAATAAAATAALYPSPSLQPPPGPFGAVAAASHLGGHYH
Outline: (§1)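 Binding signal is given per hexamer as its read frequency for a factor divided by its frequency in the tag-only sample. GST-fused human transcription factors were expressed in yeast, captured on glutathione beads, barcoded with DNA and pooled with that sample, then incubated with 200 nmole of a 16-mer random double-stranded DNA library in Tris/NaCl/DTT/glycerol buffer for 30 min at room temperature. The pools were then washed, crosslinked, proximity-ligated, amplified by PCR and sequenced on an Illumina NextSeq500.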

[2] = target: ETV5 (Homo sapiens, UniProt P41161 1-510); conditions: protein: recombinant; tags: N-terminal GST; dsDNA, one strand shown
ETV5, sequence (P41161 whole entry): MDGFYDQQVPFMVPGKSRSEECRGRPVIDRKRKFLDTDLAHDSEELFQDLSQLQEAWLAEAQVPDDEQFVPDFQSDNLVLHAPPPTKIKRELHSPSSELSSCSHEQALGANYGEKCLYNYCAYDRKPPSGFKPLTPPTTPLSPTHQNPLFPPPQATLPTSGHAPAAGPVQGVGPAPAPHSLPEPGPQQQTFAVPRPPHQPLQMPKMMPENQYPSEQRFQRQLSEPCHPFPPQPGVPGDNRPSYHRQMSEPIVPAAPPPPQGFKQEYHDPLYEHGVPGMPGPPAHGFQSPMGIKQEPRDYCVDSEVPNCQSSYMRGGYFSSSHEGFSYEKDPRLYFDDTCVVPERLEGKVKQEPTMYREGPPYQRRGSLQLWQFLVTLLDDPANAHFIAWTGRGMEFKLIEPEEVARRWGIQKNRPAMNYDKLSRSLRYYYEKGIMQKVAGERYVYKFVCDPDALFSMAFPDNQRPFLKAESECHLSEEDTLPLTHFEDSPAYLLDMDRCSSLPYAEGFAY
Outline: as §1

[3] = target: HSF1 (Homo sapiens, UniProt Q00613 1-529); conditions: protein: recombinant; tags: N-terminal GST; chain copies: 3; dsDNA, one strand shown
HSF1, sequence (Q00613 whole entry): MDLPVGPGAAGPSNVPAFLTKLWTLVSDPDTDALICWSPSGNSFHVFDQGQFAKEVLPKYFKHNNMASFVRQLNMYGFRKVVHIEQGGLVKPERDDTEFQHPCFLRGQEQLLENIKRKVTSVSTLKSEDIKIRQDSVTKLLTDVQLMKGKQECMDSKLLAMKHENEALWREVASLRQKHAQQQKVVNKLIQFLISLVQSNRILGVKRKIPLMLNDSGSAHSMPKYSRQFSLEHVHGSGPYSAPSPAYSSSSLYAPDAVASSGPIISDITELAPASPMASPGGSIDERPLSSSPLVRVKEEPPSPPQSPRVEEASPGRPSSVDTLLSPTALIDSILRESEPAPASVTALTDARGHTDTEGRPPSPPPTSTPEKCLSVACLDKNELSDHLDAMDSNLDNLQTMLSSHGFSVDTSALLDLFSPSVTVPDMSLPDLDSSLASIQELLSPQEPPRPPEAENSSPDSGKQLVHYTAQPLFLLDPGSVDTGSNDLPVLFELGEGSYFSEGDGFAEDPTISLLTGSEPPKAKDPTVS
Outline: as §1

[4] = target: T2, SPIC (Homo sapiens, UniProt Q8N5J4 1-248); conditions: protein: recombinant; tags: N-terminal GST; dsDNA, one strand shown
T2 sequence: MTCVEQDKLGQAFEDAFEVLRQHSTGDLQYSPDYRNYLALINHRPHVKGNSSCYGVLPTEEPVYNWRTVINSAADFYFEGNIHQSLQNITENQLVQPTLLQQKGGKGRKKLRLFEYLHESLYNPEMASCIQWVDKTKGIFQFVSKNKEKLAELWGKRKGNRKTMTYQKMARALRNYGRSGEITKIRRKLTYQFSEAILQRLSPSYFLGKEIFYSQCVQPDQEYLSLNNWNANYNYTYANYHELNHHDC
Outline: as §1

[5] = target: ELF4 (Homo sapiens, UniProt Q99607 1-663); conditions: protein: recombinant; tags: N-terminal GST; dsDNA, one strand shown
ELF4, sequence (Q99607 whole entry): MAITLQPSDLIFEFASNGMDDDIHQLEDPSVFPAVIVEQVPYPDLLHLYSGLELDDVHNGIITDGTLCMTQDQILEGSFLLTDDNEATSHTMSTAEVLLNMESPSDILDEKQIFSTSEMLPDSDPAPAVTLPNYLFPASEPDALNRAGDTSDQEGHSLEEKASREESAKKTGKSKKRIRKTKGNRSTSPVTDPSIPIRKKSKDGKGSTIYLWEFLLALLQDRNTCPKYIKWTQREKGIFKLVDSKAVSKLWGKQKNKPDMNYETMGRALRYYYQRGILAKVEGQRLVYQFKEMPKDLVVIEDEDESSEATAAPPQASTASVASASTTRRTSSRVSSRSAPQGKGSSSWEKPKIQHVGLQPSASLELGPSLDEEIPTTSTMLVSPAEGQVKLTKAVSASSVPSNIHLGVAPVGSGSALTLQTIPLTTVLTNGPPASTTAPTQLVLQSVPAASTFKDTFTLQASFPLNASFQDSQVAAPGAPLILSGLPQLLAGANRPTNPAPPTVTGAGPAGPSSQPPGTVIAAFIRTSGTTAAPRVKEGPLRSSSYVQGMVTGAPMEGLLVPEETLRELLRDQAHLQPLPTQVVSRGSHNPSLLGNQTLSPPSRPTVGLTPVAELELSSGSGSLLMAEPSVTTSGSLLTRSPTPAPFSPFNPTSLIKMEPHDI
Outline: as §1

[6] = target: T3, ELK4 (Homo sapiens, UniProt P28324-2 1-405); conditions: protein: recombinant; tags: N-terminal GST; dsDNA, one strand shown
T3 sequence: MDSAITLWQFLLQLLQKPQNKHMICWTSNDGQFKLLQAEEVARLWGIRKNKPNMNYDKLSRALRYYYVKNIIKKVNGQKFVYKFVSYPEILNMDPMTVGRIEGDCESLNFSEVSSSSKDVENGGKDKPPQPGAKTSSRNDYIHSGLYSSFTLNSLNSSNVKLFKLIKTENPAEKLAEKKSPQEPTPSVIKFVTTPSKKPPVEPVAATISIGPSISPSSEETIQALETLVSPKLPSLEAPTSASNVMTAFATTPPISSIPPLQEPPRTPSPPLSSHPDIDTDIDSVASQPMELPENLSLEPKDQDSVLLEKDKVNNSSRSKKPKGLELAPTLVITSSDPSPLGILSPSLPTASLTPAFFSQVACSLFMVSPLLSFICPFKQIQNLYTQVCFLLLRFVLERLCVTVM
Outline: as §1

[7] = target: T4, ETV2 (Homo sapiens, UniProt O00321 1-342); conditions: protein: recombinant; tags: N-terminal GST; dsDNA, one strand shown
T4 sequence: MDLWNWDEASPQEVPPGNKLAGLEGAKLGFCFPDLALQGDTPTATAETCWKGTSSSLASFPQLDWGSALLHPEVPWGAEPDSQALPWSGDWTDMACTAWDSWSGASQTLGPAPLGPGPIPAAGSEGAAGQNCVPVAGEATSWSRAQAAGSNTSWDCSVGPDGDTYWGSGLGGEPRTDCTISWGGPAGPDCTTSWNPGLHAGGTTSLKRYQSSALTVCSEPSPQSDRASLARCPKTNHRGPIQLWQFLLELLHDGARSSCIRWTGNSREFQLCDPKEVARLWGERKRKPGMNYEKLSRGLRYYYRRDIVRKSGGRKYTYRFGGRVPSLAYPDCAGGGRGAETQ
Outline: as §1

[8] = target: T5, ELF3 (Homo sapiens, UniProt P78545 1-371); conditions: protein: recombinant; tags: N-terminal GST; dsDNA, one strand shown
T5 sequence: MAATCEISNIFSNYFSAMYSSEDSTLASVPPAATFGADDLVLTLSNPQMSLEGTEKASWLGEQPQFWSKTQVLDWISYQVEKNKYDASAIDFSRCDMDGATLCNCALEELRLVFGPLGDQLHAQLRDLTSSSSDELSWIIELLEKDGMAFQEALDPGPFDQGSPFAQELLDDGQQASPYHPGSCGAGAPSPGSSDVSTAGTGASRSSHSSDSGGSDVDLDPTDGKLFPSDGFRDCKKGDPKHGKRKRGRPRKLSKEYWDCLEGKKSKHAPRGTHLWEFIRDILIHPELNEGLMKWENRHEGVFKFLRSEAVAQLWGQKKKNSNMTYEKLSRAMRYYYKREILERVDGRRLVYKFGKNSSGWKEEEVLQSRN
Outline: as §1

[9] = target: CRX (Homo sapiens, UniProt O43186 1-299); conditions: protein: recombinant; tags: N-terminal GST; dsDNA, one strand shown
CRX, sequence (O43186 whole entry): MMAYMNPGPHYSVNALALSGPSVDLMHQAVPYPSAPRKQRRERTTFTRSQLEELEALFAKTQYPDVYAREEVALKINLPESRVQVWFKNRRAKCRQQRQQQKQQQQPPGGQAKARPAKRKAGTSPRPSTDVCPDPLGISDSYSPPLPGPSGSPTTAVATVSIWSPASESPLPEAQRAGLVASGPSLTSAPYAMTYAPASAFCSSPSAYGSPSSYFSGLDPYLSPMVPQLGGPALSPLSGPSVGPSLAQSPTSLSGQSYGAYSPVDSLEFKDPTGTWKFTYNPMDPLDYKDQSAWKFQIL
Outline: as §1

[10] = target: ETV1 (Homo sapiens, UniProt P50549 1-477); conditions: protein: recombinant; tags: N-terminal GST; dsDNA, one strand shown
ETV1, sequence (P50549 whole entry): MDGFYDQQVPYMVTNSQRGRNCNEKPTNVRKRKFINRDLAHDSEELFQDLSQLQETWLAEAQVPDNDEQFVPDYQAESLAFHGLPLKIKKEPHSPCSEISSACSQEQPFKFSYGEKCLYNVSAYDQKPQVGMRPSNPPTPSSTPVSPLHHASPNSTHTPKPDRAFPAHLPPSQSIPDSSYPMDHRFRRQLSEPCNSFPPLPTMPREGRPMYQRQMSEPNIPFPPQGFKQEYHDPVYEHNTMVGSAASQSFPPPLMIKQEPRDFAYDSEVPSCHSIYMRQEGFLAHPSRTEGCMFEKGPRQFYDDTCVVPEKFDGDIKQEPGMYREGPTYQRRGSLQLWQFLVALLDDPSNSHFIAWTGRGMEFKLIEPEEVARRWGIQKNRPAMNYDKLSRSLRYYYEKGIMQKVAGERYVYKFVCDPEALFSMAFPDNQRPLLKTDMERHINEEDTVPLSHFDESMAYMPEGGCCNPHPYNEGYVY
Outline: as §1

[11] = target: T6, ERF (Homo sapiens, UniProt P50548 1-548); conditions: protein: recombinant; tags: N-terminal GST; dsDNA, one strand shown
T6 sequence: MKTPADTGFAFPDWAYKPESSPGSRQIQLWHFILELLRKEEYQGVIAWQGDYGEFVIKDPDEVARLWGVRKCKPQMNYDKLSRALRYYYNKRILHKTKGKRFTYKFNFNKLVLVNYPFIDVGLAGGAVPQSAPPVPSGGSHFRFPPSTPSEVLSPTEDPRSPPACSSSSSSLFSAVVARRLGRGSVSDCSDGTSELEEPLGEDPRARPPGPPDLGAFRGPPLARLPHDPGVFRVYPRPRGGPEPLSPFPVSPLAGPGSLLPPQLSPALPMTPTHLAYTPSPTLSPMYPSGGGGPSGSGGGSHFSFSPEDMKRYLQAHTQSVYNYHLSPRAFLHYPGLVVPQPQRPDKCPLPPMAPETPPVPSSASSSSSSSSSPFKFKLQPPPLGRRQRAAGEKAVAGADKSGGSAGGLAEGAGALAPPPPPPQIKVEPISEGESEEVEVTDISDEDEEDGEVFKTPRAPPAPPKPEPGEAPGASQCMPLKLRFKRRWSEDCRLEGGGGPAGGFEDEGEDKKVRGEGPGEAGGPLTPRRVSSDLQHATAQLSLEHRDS
Outline: as §1

[12] = target: T7, ETV3L (Homo sapiens, UniProt Q6ZN32 1-361); conditions: protein: recombinant; tags: N-terminal GST; dsDNA, one strand shown
T7 sequence: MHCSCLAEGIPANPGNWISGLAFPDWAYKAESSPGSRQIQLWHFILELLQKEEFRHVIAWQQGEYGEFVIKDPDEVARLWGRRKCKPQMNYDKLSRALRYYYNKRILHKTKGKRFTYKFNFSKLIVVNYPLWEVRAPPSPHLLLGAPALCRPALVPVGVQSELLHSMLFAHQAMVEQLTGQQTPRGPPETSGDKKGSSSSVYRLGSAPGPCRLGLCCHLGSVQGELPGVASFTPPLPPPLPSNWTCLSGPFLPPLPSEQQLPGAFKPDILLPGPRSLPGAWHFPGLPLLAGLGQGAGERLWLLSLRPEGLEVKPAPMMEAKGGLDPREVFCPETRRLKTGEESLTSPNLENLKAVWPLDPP
Outline: as §1

[13] = target: T8, ETS2 (Homo sapiens, UniProt P15036 1-469); conditions: protein: recombinant; tags: N-terminal GST; dsDNA, one strand shown
T8 sequence: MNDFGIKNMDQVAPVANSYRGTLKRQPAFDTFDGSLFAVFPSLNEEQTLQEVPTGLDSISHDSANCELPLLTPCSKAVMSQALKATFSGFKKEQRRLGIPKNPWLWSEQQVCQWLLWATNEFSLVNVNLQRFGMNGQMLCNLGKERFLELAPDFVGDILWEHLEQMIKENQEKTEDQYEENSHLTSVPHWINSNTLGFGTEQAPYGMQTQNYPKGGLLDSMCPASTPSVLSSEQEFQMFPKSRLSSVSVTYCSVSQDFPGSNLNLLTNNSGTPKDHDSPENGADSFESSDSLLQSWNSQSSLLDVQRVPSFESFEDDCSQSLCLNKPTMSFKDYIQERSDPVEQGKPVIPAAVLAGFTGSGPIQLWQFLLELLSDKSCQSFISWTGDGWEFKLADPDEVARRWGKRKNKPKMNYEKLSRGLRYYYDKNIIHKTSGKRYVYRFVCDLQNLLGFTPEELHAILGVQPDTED
Outline: as §1

[14] = target: T9, SPDEF (Homo sapiens, UniProt O95238 1-335); conditions: protein: recombinant; tags: N-terminal GST; dsDNA, one strand shown
T9 sequence: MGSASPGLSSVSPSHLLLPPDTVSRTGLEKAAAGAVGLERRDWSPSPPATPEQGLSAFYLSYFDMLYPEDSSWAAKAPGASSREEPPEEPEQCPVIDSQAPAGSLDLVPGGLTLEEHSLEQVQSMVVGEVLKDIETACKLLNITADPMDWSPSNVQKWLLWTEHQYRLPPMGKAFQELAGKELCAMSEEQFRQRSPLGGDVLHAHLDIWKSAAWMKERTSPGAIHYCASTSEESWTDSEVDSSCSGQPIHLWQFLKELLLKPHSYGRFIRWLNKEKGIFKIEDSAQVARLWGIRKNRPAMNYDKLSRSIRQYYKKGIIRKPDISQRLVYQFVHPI
Outline: as §1

[15] = target: T10, ETV7 (Homo sapiens, UniProt Q9Y603 1-341); conditions: protein: recombinant; tags: N-terminal GST; dsDNA, one strand shown
T10 sequence: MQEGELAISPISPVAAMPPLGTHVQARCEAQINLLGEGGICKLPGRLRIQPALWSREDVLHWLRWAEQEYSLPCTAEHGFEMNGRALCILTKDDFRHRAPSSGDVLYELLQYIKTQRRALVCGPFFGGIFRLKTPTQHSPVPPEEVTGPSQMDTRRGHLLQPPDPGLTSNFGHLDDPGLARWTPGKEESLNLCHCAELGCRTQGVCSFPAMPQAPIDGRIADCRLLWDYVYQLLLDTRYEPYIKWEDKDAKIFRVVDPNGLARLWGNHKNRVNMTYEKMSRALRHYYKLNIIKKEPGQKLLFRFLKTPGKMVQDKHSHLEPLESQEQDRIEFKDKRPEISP
Outline: as §1

[16] = target: T11, ELF5 (Homo sapiens, UniProt Q9UKW6-2 1-255); conditions: protein: recombinant; tags: N-terminal GST; dsDNA, one strand shown
T11 sequence: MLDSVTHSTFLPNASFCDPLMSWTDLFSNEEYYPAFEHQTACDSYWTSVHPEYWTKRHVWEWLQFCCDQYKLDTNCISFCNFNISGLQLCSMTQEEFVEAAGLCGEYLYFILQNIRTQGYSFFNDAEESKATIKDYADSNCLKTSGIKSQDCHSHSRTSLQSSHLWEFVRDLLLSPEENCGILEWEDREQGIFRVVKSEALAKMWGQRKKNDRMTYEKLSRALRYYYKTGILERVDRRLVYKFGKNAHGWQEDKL
Outline: as §1

[17] = target: T12, ETV3 (Homo sapiens, UniProt P41162-2 1-143); conditions: protein: recombinant; tags: N-terminal GST; dsDNA, one strand shown
T12 sequence: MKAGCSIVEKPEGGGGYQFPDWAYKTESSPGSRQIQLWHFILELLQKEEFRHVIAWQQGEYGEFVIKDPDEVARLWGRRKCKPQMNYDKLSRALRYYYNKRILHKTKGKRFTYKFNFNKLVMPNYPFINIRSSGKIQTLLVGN
Outline: as §1

[18] = target: ETV6 (Homo sapiens, UniProt P41212 1-452); conditions: protein: recombinant; tags: N-terminal GST; dsDNA, one strand shown
ETV6, sequence (P41212 whole entry): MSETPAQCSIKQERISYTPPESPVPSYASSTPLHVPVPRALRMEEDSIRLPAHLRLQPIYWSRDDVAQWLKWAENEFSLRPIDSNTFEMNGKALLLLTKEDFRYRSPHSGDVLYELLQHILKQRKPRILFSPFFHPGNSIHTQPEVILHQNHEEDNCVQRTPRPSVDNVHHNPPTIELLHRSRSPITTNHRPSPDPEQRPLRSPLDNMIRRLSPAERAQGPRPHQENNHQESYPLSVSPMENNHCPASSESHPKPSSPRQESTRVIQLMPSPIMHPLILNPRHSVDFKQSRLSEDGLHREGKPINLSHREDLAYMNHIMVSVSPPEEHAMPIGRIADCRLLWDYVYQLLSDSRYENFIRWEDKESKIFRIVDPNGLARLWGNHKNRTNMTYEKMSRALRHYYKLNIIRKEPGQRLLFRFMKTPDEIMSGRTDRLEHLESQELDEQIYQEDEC
Outline: as §1

Sequence	binding signal [1]	binding signal [2]	binding signal [3]	binding signal [4]	binding signal [5]	binding signal [6]	binding signal [7]	binding signal [8]	binding signal [9]	binding signal [10]	binding signal [11]	binding signal [12]	binding signal [13]	binding signal [14]	binding signal [15]	binding signal [16]	binding signal [17]	binding signal [18]
ATAGAT	1.15 fold enrichment (6-mer frequency, TF over GST control)	1.11 fold enrichment (6-mer frequency, TF over GST control)	1.42 fold enrichment (6-mer frequency, TF over GST control)	1.2 fold enrichment (6-mer frequency, TF over GST control)	1.17 fold enrichment (6-mer frequency, TF over GST control)	1.13 fold enrichment (6-mer frequency, TF over GST control)	1.19 fold enrichment (6-mer frequency, TF over GST control)	1.13 fold enrichment (6-mer frequency, TF over GST control)	1.49 fold enrichment (6-mer frequency, TF over GST control)	1.19 fold enrichment (6-mer frequency, TF over GST control)	1.2 fold enrichment (6-mer frequency, TF over GST control)	1.25 fold enrichment (6-mer frequency, TF over GST control)	1.12 fold enrichment (6-mer frequency, TF over GST control)	1.27 fold enrichment (6-mer frequency, TF over GST control)	1.17 fold enrichment (6-mer frequency, TF over GST control)	1.18 fold enrichment (6-mer frequency, TF over GST control)	1.01 fold enrichment (6-mer frequency, TF over GST control)	1.15 fold enrichment (6-mer frequency, TF over GST control)
TTAGCT	1.2 fold enrichment (6-mer frequency, TF over GST control)	1.2 fold enrichment (6-mer frequency, TF over GST control)	1.82 fold enrichment (6-mer frequency, TF over GST control)	1.16 fold enrichment (6-mer frequency, TF over GST control)	1.28 fold enrichment (6-mer frequency, TF over GST control)	1.24 fold enrichment (6-mer frequency, TF over GST control)	1.28 fold enrichment (6-mer frequency, TF over GST control)	1.18 fold enrichment (6-mer frequency, TF over GST control)	2.63 fold enrichment (6-mer frequency, TF over GST control)	1.2 fold enrichment (6-mer frequency, TF over GST control)	1.2 fold enrichment (6-mer frequency, TF over GST control)	1.16 fold enrichment (6-mer frequency, TF over GST control)	1.26 fold enrichment (6-mer frequency, TF over GST control)	1.08 fold enrichment (6-mer frequency, TF over GST control)	1.17 fold enrichment (6-mer frequency, TF over GST control)	1.13 fold enrichment (6-mer frequency, TF over GST control)	1.19 fold enrichment (6-mer frequency, TF over GST control)	1.26 fold enrichment (6-mer frequency, TF over GST control)
